From PubChem BioAssay (NCATS)
Results filed as inconclusive are left out. Entries that show only a call come without a potency. Active and inactive are the calls of the source. Calls come from the whole dose curve; as a rule, active = well fitted curve in the direction sought with a large enough effect; inconclusive = small, poorly fitted or top-dose-only effect, or another doubt; inactive = no such curve, though single readings can be large; an effect the other way counts as inactive or inconclusive.

Tests used:
[1] = qHTS for Inhibitors of Plasmodium falciparum (DD2) proliferation (AID 504314)
How it was run: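 Erythrocytes infected with P. falciparum (0.3% parasitemia, 2.5% hematocrit final) were incubated with compounds for 72 h at 37C, 5% CO2. Parasite DNA was detected by SYBR Green I fluorescence after saponin/Triton lysis, normalized to artemisinin (0.29 uM) and DMSO controls.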

[2] = qHTS for Inhibitors of Plasmodium falciparum (GB4) proliferation (AID 504315); note: nearly all actives have a fitted effect of over 50% in size
How it was run: (§1)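 Erythrocytes infected with P. falciparum line (0.3% parasitemia, 2.5% hematocrit final) incubated with compounds 72 h at 37 °C, 5% CO2; SYBR Green lysis buffer added, fluorescence read next day. Normalized to 0.29 uM artemisinin and DMSO.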

[3] = qHTS for Inhibitors of Plasmodium falciparum (7G8) proliferation (AID 504316); note: nearly all actives have a fitted effect of over 65% in size
How it was run: as §1

[4] = qHTS for Inhibitors of Plasmodium falciparum (HB3) proliferation (AID 504318); note: nearly all actives have a fitted effect of over 60% in size
How it was run: as §1

[5] = qHTS for Inhibitors of Plasmodium falciparum (CP250) proliferation (AID 504320)
How it was run: as §1
Potency is the fitted concentration of half-maximal effect.

Q: What does the source list for `COc1ccc(-c2nc3c(c4c2C[C@H](c2ccccc2)OC4)CN(C(=O)NCCc2c[nH]c4ccccc24)CC3)c(C)c1`?
A: Potency [1]: inactive; Potency [2]: inactive; Potency [3]: inactive; Potency [4]: inactive; Potency [5]: inactive

Q: Which Potency [1] does the source give for `CCN(CC)CCCN1C=C2C(=O)C(C)(OC(=O)CCC(=O)OC)C(=O)C=C2C=C1C1CC1` (stereo not given) here?
A: inactive

Q: And the Potency [2]?
A: inactive

Q: What about the Potency [3] of the same compound?
A: inactive

Q: What about the Potency [4] of the same compound?
A: inactive

Q: And the Potency [5]?
A: inactive

Q: What does the source list for `FC(F)(F)c1cc(NC(=S)NC23CC4CC(CC(C4)C2)C3)cc(C(F)(F)F)c1`?
A: Potency [1]: 753 nM (active); Potency [2]: 1070 nM (active); Potency [3]: 601 nM (active); Potency [4]: 478 nM (active); Potency [5]: 849 nM (active)

Q: What does the source list for `C[C@H]1Cc2c(-c3ccccc3)nc3c(c2CO1)CN(C(=O)C1CCCCC1)CC3`?
A: Potency [1]: inactive; Potency [2]: inactive; Potency [3]: inactive; Potency [4]: inactive; Potency [5]: inactive

Q: With `COCCN1C(=O)N[C@@H](c2ccccc2)[C@H](C(=O)OC)[C@H]1C` as the compound, how does the Potency [1] read?
A: inactive

Q: What about the Potency [2] of the same compound?
A: inactive

Q: And the Potency [3]?
A: inactive

Q: What about the Potency [4] of the same compound?
A: inactive

Q: And the Potency [5]?
A: inactive

Q: With `CCC(=O)OC1(C)C(=O)C=C2C=C(CCCCNC(=O)OC(C)(C)C)OC=C2C1=O` (stereo not given) as the compound, how does the Potency [1] read?
A: inactive

Q: What about the Potency [2] of the same compound?
A: inactive

Q: What about the Potency [3] of the same compound?
A: inactive

Q: What about the Potency [4] of the same compound?
A: inactive

Q: What about the Potency [5] of the same compound?
A: inactive

Q: Which Potency [1] does the source give for `CC1(OC(=O)c2ccc(Cl)nc2)C(=O)C=c2cc(-c3ccsc3)ncc2=C1OC(=O)C1CCCC1` (stereo not given) here?
A: inactive

Q: What about the Potency [2] of the same compound?
A: inactive

Q: And the Potency [3]?
A: inactive

Q: What about the Potency [4] of the same compound?
A: inactive

Q: And the Potency [5]?
A: inactive

Q: For `COC/C=C/C1=CC2=CC(=O)C(C)(OC(=O)c3cnc4ccccc4n3)C(=O)C2=CN1CCc1c[nH]c2ccccc12` (stereo not given), which Potency [1] is on record?
A: inactive

Q: What about the Potency [2] of the same compound?
A: inactive

Q: And the Potency [3]?
A: inactive

Q: And the Potency [4]?
A: inactive

Q: What about the Potency [5] of the same compound?
A: inactive

Q: For `CC(=O)c1ccc([C@@H]2C=C[C@H](O)[C@@H](CO)O2)cc1`, which Potency [1] is on record?
A: inactive

Q: And the Potency [2]?
A: inactive

Q: And the Potency [3]?
A: inactive

Q: And the Potency [4]?
A: inactive

Q: And the Potency [5]?
A: inactive

Q: Which Potency [1] does the source give for `CCN1C(=O)N[C@@H](c2cccc(C(F)(F)F)c2)[C@H](C(=O)OC)[C@H]1C` here?
A: inactive

Q: And the Potency [2]?
A: inactive

Q: What about the Potency [3] of the same compound?
A: inactive

Q: And the Potency [4]?
A: inactive

Q: What about the Potency [5] of the same compound?
A: inactive

Q: Which Potency [1] does the source give for `COC(=O)C1=C(C(=O)OC)[C@@H]2N(Cc3ccccc3)c3ccccc3[C@@]23C[C@@H](C(=O)OC)N(C(=O)c2ccco2)C3=N1` here?
A: inactive

Q: What about the Potency [2] of the same compound?
A: inactive

Q: What about the Potency [3] of the same compound?
A: inactive

Q: And the Potency [4]?
A: inactive

Q: What about the Potency [5] of the same compound?
A: inactive

Q: Which results are given for `COC(=O)C1=C(C(=O)OC)[C@@H]2N(C)c3ccccc3[C@@]23C[C@@H](C(=O)OC)N(C(C)=O)C3=N1`?
A: Potency [1]: inactive; Potency [2]: inactive; Potency [3]: inactive; Potency [4]: inactive; Potency [5]: inactive

Q: For `COC(=O)CCC(=O)OC1(C)C(=O)C2=CN(Cc3ccc4c(c3)OCO4)C(c3ccc(OC)cc3)=CC2=C(Br)C1=O` (stereo not given), which Potency [1] is on record?
A: inactive

Q: And the Potency [2]?
A: inactive

Q: What about the Potency [3] of the same compound?
A: inactive

Q: And the Potency [4]?
A: inactive

Q: And the Potency [5]?
A: inactive

Q: Which results are given for `CC[C@@H](C)CN1C(=O)N[C@@H](CCc2ccccc2)C(C(C)=O)=C1C`?
A: Potency [1]: inactive; Potency [2]: inactive; Potency [3]: inactive; Potency [4]: inactive; Potency [5]: inactive

Q: What does the source list for `C=C(C(C)=O)C(O)C=Cc1ccco1` (stereo not given)?
A: Potency [1]: inactive; Potency [2]: inactive; Potency [3]: inactive; Potency [4]: inactive; Potency [5]: inactive

Q: For `CCCCC1=CC2=C(c3ccco3)C(=O)C(C)(OC(=O)c3ccc(OC)cc3)C(=O)C2=CN1CCCCO` (stereo not given), which Potency [1] is on record?
A: inactive

Q: What about the Potency [2] of the same compound?
A: inactive

Q: What about the Potency [3] of the same compound?
A: inactive

Q: And the Potency [4]?
A: inactive

Q: What about the Potency [5] of the same compound?
A: inactive

Q: Which results are given for `CC(=O)[C@@H]1[C@@H](C)N(Cc2ccccc2)C(=O)N[C@H]1c1cccc(C(F)(F)F)c1`?
A: Potency [1]: inactive; Potency [2]: inactive; Potency [3]: inactive; Potency [4]: inactive; Potency [5]: inactive

Q: Which Potency [1] does the source give for `CCOC(=O)CN1C(=O)N[C@@H](c2cccs2)C(C(C)=O)=C1C` here?
A: inactive

Q: What about the Potency [2] of the same compound?
A: inactive

Q: And the Potency [3]?
A: inactive

Q: What about the Potency [4] of the same compound?
A: inactive

Q: And the Potency [5]?
A: inactive

Q: Which Potency [1] does the source give for `COC(=O)[C@H](Cc1ccccc1)NC(=O)O[C@@H]1C(=O)c2cc(OC)ccc2O[C@H]1c1cccc(OC)c1` here?
A: inactive

Q: What about the Potency [2] of the same compound?
A: inactive

Q: What about the Potency [3] of the same compound?
A: inactive

Q: And the Potency [4]?
A: inactive

Q: And the Potency [5]?
A: inactive

Q: With `CCOC(=O)CN1C(=O)N[C@@H](c2ccco2)C(C(=O)OC)=C1C` as the compound, how does the Potency [1] read?
A: inactive

Q: And the Potency [2]?
A: inactive

Q: And the Potency [3]?
A: inactive

Q: And the Potency [4]?
A: inactive

Q: And the Potency [5]?
A: inactive

Q: With `C[C@H]1Cc2c(COc3ccccc3)nc3c(c2CO1)CN(C(=O)Nc1cccc(C#N)c1)CC3` as the compound, how does the Potency [1] read?
A: inactive

Q: And the Potency [2]?
A: inactive

Q: And the Potency [3]?
A: inactive

Q: What about the Potency [4] of the same compound?
A: inactive

Q: And the Potency [5]?
A: inactive

Q: What does the source list for `CCOC(=O)CN1C(=O)N[C@@H](c2ccccc2)[C@H](C(=O)OC)[C@H]1C`?
A: Potency [1]: inactive; Potency [2]: inactive; Potency [3]: inactive; Potency [4]: inactive; Potency [5]: inactive

Q: With `CCOC(=O)NN=C1C[C@@H](O)[C@@H](O)[C@@H]2[C@H]3C(=O)N([C@@H](C)c4ccccc4)C(=O)[C@@H]3CC[C@@H]12` as the compound, how does the Potency [1] read?
A: inactive

Q: And the Potency [2]?
A: inactive

Q: And the Potency [3]?
A: inactive

Q: And the Potency [4]?
A: inactive

Q: And the Potency [5]?
A: inactive

Q: With `CC(=O)C1=C(C)N(Cc2ccccc2)C(=O)N[C@H]1c1cccc(F)c1` as the compound, how does the Potency [1] read?
A: inactive

Q: What about the Potency [2] of the same compound?
A: inactive

Q: And the Potency [3]?
A: inactive

Q: What about the Potency [4] of the same compound?
A: inactive

Q: What about the Potency [5] of the same compound?
A: inactive

Q: Which Potency [1] does the source give for `CC1(OC(=O)CCc2ccccc2)C(=O)C=C2C=C3CCCN3C=C2C1=O` (stereo not given) here?
A: inactive

Q: And the Potency [2]?
A: inactive

Q: What about the Potency [3] of the same compound?
A: inactive

Q: And the Potency [4]?
A: inactive

Q: And the Potency [5]?
A: inactive
